# Substitutions are numbered along the chain they refer to.
# Key:
# Assay in all cases: PBM; 200 nM protein, PBS
# Conditions in all cases: dsDNA, one strand shown
# HOXB6 [1] = molecular target: HOXB6 (Homo sapiens, UniProt P17509 132-218, K202E)
# MSX2 [2] = molecular target: MSX2 (Homo sapiens, UniProt P35548 130-214)
# MSX2 [3] = molecular target: MSX2 (Homo sapiens, UniProt P35548 130-214, F161Y)
# HOXB6 [4] = molecular target: HOXB6 (Homo sapiens, UniProt P17509 132-218)
# NKX2-6 [5] = molecular target: T1, NKX2-6 (Homo sapiens, UniProt A6NCS4 118-204, R150C)
# T1 sequence: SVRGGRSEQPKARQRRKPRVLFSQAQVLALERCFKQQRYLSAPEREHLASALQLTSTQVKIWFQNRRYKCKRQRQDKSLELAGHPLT
# NKX2-6 [6] = molecular target: T2, NKX2-6 (Homo sapiens, UniProt A6NCS4 118-204)
# T2 sequence: T1 sequence with C33R
# NKX2-6 [7] = molecular target: T3, NKX2-6 (Homo sapiens, UniProt A6NCS4 118-204, F151L)
# T3 sequence: T1 sequence with C33R, F34L
# SIX6 [8] = molecular target: T4, SIX6 (Homo sapiens, UniProt O95475 114-200, L143I)
# T4 sequence: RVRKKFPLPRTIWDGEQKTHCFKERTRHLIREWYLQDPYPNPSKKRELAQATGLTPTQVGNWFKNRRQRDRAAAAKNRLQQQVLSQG
# HOXD13 [9] = molecular target: HOXD13 (Homo sapiens, UniProt P35453 263-343, T313R)
# HOXD13 (Homo sapiens, UniProt P35453 263-343, T313R), sequence (P35453 263-343 T313R): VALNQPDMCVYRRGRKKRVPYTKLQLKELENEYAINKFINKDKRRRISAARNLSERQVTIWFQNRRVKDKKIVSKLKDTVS
# HOXD13 [10] = molecular target: HOXD13 (Homo sapiens, UniProt P35453 263-343)
# HOXD13 (Homo sapiens, UniProt P35453 263-343), sequence (P35453 263-343): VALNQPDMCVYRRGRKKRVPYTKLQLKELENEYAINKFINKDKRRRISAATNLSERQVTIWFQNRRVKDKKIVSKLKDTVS
# HOXD13 [11] = molecular target: HOXD13 (Homo sapiens, UniProt P35453 263-343, T313A)
# HOXD13 (Homo sapiens, UniProt P35453 263-343, T313A), sequence (P35453 263-343 T313A): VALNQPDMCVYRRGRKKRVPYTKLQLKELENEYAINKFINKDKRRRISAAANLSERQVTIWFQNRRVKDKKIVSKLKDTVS
# HOXA2 [12] = molecular target: HOXA2 (Homo sapiens, UniProt O43364 129-215, R185T)
# HOXA2 (Homo sapiens, UniProt O43364 129-215, R185T), sequence (O43364 129-215 R185T): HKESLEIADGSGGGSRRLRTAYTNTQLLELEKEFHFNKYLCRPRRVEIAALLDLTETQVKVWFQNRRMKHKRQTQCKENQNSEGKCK
# HOXA2 [13] = molecular target: HOXA2 (Homo sapiens, UniProt O43364 129-215, R185K)
# HOXA2 (Homo sapiens, UniProt O43364 129-215, R185K), sequence (O43364 129-215 R185K): as the sequence (O43364 129-215 R185T) above, with T57K counted along it
# HOXA2 [14] = molecular target: HOXA2 (Homo sapiens, UniProt O43364 129-215, Y150S)
# HOXA2 (Homo sapiens, UniProt O43364 129-215, Y150S), sequence (O43364 129-215 Y150S): as the sequence (O43364 129-215 R185T) above, with Y22S, T57R counted along it
# HOXA2 [15] = molecular target: HOXA2 (Homo sapiens, UniProt O43364 129-215)
# HOXA2 (Homo sapiens, UniProt O43364 129-215), sequence (O43364 129-215): as the sequence (O43364 129-215 R185T) above, with T57R counted along it
# PROP1 [16] = molecular target: PROP1 (Homo sapiens, UniProt O75360 56-141)
# PROP1 (Homo sapiens, UniProt O75360 56-141), sequence (O75360 56-141): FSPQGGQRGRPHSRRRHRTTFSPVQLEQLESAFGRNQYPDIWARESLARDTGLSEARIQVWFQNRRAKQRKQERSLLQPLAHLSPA
# PROP1 [17] = molecular target: PROP1 (Homo sapiens, UniProt O75360 56-141, R99H)
# PROP1 (Homo sapiens, UniProt O75360 56-141, R99H), sequence (O75360 56-141 R99H): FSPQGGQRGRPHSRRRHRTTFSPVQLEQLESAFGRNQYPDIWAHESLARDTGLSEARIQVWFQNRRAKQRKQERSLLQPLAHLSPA
# PROP1 [18] = molecular target: PROP1 (Homo sapiens, UniProt O75360 56-141, F88S)
# PROP1 (Homo sapiens, UniProt O75360 56-141, F88S), sequence (O75360 56-141 F88S): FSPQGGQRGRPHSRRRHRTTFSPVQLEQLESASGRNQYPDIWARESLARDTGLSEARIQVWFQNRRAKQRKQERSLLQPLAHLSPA
# NKX2-4 [19] = molecular target: T5, NKX2-4 (Homo sapiens, UniProt Q9H2Z4 175-261)
# T5 sequence: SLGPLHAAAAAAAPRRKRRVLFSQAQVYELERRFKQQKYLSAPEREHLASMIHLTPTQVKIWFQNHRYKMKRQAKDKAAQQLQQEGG
# NKX2-4 [20] = molecular target: T6, NKX2-4 (Homo sapiens, UniProt Q9H2Z4 175-261, R246Q)
# T6 sequence: T5 sequence with R72Q
# PITX2 = PITX2 (Homo sapiens, UniProt Q99697 72-157)
# VAX1 [21] = molecular target: VAX1 (Homo sapiens, UniProt Q5SQQ9 86-172)
# VAX1 (Homo sapiens, UniProt Q5SQQ9 86-172), sequence (Q5SQQ9 86-172): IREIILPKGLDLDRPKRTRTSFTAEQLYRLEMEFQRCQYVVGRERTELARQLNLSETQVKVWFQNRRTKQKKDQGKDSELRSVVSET
# VAX1 [22] = molecular target: VAX1 (Homo sapiens, UniProt Q5SQQ9 86-172, T142I)
# VAX1 (Homo sapiens, UniProt Q5SQQ9 86-172, T142I), sequence (Q5SQQ9 86-172 T142I): as the sequence (Q5SQQ9 86-172) above, with T57I counted along it
# VAX1 [23] = molecular target: VAX1 (Homo sapiens, UniProt Q5SQQ9 86-172, K157R)
# VAX1 (Homo sapiens, UniProt Q5SQQ9 86-172, K157R), sequence (Q5SQQ9 86-172 K157R): as the sequence (Q5SQQ9 86-172) above, with K72R counted along it
# SIX6 [24] = molecular target: T7, SIX6 (Homo sapiens, UniProt O95475 114-200, L143M)
# T7 sequence: T4 sequence with I30M
# SIX6 [25] = molecular target: T8, SIX6 (Homo sapiens, UniProt O95475 114-200, L167V)
# T8 sequence: T4 sequence with I30L, L54V
# MSX2 [26] = molecular target: MSX2 (Homo sapiens, UniProt P35548 130-214, R199I)
# MSX2 (Homo sapiens, UniProt P35548 130-214, R199I), sequence (P35548 130-214 R199I): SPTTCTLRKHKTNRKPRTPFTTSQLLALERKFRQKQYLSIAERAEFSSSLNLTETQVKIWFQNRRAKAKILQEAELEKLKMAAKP
# ALX1 [27] = molecular target: ALX1 (Homo sapiens, UniProt Q15699 118-204, L144V)
# ALX1 (Homo sapiens, UniProt Q15699 118-204, L144V), sequence (Q15699 118-204 L144V): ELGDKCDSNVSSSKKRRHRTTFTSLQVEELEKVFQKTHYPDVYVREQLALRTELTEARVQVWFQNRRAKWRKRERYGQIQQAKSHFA
# ALX3 [28] = molecular target: ALX3 (Homo sapiens, UniProt O95076 139-225, N203Q)
# ALX3 (Homo sapiens, UniProt O95076 139-225, N203Q), sequence (O95076 139-225 N203Q): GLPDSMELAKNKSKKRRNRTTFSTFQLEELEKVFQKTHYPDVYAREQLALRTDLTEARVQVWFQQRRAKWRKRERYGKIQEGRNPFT
# ALX1 [29] = molecular target: ALX1 (Homo sapiens, UniProt Q15699 118-204, L144R)
# ALX1 (Homo sapiens, UniProt Q15699 118-204, L144R), sequence (Q15699 118-204 L144R): as the sequence (Q15699 118-204 L144V) above, with V27R counted along it
# ALX3 [30] = molecular target: ALX3 (Homo sapiens, UniProt O95076 139-225)
# ALX3 (Homo sapiens, UniProt O95076 139-225), sequence (O95076 139-225): as the sequence (O95076 139-225 N203Q) above, with Q65N counted along it
# ALX3 [31] = molecular target: ALX3 (Homo sapiens, UniProt O95076 139-225, L168Q)
# ALX3 (Homo sapiens, UniProt O95076 139-225, L168Q), sequence (O95076 139-225 L168Q): as the sequence (O95076 139-225 N203Q) above, with L30Q, Q65N counted along it
# ALX3 [32] = molecular target: ALX3 (Homo sapiens, UniProt O95076 139-225, L168V)
# ALX3 (Homo sapiens, UniProt O95076 139-225, L168V), sequence (O95076 139-225 L168V): as the sequence (O95076 139-225 N203Q) above, with L30V, Q65N counted along it
# NKX3-2 [33] = molecular target: NKX3-2 (Homo sapiens, UniProt P78367 192-278, P234S)
# NKX3-2 (Homo sapiens, UniProt P78367 192-278, P234S), sequence (P78367 192-278 P234S): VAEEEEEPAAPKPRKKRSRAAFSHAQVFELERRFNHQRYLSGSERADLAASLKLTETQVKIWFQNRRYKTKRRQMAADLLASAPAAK
# ALX1 [34] = molecular target: ALX1 (Homo sapiens, UniProt Q15699 118-204)
# ALX1 (Homo sapiens, UniProt Q15699 118-204), sequence (Q15699 118-204): as the sequence (Q15699 118-204 L144V) above, with V27L counted along it
# ALX3 [35] = molecular target: ALX3 (Homo sapiens, UniProt O95076 139-225, N203S)
# ALX3 (Homo sapiens, UniProt O95076 139-225, N203S), sequence (O95076 139-225 N203S): as the sequence (O95076 139-225 N203Q) above, with Q65S counted along it
# NKX3-2 [36] = molecular target: NKX3-2 (Homo sapiens, UniProt P78367 192-278)
# NKX3-2 (Homo sapiens, UniProt P78367 192-278), sequence (P78367 192-278): as the sequence (P78367 192-278 P234S) above, with S43P counted along it
# HOXB6 (Homo sapiens, UniProt P17509 132-218), sequence (P17509 132-218): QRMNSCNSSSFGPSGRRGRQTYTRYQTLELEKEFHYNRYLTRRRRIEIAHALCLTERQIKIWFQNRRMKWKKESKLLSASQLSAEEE
# HOXB6 (Homo sapiens, UniProt P17509 132-218, K202E), sequence (P17509 132-218 K202E): as the sequence (P17509 132-218) above, with K71E counted along it
# MSX2 (Homo sapiens, UniProt P35548 130-214, F161Y), sequence (P35548 130-214 F161Y): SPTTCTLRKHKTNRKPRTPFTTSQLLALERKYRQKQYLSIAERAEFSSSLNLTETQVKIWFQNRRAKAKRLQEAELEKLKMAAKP
# MSX2 (Homo sapiens, UniProt P35548 130-214), sequence (P35548 130-214): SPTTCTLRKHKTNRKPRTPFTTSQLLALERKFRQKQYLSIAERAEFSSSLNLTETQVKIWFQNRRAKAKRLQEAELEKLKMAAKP
sequence,measurement,setting,value
ATAAAAGC,binding signal,HOXB6 [1],"9.53 upbm affinity estimate (log intensity, higher = more binding, comparable within an allelic series)"
same,binding signal,MSX2 [2],"10.9 upbm affinity estimate (log intensity, higher = more binding, comparable within an allelic series)"
same,binding signal,MSX2 [3],"10.8 upbm affinity estimate (log intensity, higher = more binding, comparable within an allelic series)"
same,binding signal,HOXB6 [4],"10.3 upbm affinity estimate (log intensity, higher = more binding, comparable within an allelic series)"
ACGGGCCT,binding signal,HOXB6 [1],"8.87 upbm affinity estimate (log intensity, higher = more binding, comparable within an allelic series)"
same,binding signal,NKX2-6 [5],"9.14 upbm affinity estimate (log intensity, higher = more binding, comparable within an allelic series)"
same,binding signal,HOXB6 [4],"8.95 upbm affinity estimate (log intensity, higher = more binding, comparable within an allelic series)"
CTCCTCGC,binding signal,HOXB6 [1],"9.02 upbm affinity estimate (log intensity, higher = more binding, comparable within an allelic series)"
same,binding signal,HOXB6 [4],"9.05 upbm affinity estimate (log intensity, higher = more binding, comparable within an allelic series)"
GGACCCCC,binding signal,HOXB6 [1],"8.73 upbm affinity estimate (log intensity, higher = more binding, comparable within an allelic series)"
same,binding signal,NKX2-6 [6],"9.37 upbm affinity estimate (log intensity, higher = more binding, comparable within an allelic series)"
same,binding signal,NKX2-6 [7],"8.99 upbm affinity estimate (log intensity, higher = more binding, comparable within an allelic series)"
same,binding signal,HOXB6 [4],"8.68 upbm affinity estimate (log intensity, higher = more binding, comparable within an allelic series)"
ATACATAC,binding signal,SIX6 [8],"10.4 upbm affinity estimate (log intensity, higher = more binding, comparable within an allelic series)"
GGCCTCCC,binding signal,HOXB6 [1],"8.93 upbm affinity estimate (log intensity, higher = more binding, comparable within an allelic series)"
same,binding signal,HOXD13 [9],"9.37 upbm affinity estimate (log intensity, higher = more binding, comparable within an allelic series)"
same,binding signal,HOXD13 [10],"9.63 upbm affinity estimate (log intensity, higher = more binding, comparable within an allelic series)"
same,binding signal,HOXD13 [11],"9.7 upbm affinity estimate (log intensity, higher = more binding, comparable within an allelic series)"
same,binding signal,HOXB6 [4],"9.02 upbm affinity estimate (log intensity, higher = more binding, comparable within an allelic series)"
CGAGGCTC,binding signal,HOXB6 [1],"9.01 upbm affinity estimate (log intensity, higher = more binding, comparable within an allelic series)"
same,binding signal,NKX2-6 [5],"9.43 upbm affinity estimate (log intensity, higher = more binding, comparable within an allelic series)"
same,binding signal,HOXB6 [4],"9.11 upbm affinity estimate (log intensity, higher = more binding, comparable within an allelic series)"
CACCCGGG,binding signal,HOXB6 [1],"9.01 upbm affinity estimate (log intensity, higher = more binding, comparable within an allelic series)"
same,binding signal,HOXA2 [12],"7.01 upbm affinity estimate (log intensity, higher = more binding, comparable within an allelic series)"
same,binding signal,HOXA2 [13],"10.3 upbm affinity estimate (log intensity, higher = more binding, comparable within an allelic series)"
same,binding signal,HOXA2 [14],"10.5 upbm affinity estimate (log intensity, higher = more binding, comparable within an allelic series)"
same,binding signal,HOXA2 [15],"7.11 upbm affinity estimate (log intensity, higher = more binding, comparable within an allelic series)"
same,binding signal,HOXB6 [4],"8.87 upbm affinity estimate (log intensity, higher = more binding, comparable within an allelic series)"
CCACGCTC,binding signal,HOXB6 [1],"8.98 upbm affinity estimate (log intensity, higher = more binding, comparable within an allelic series)"
same,binding signal,PROP1 [16],"6.83 upbm affinity estimate (log intensity, higher = more binding, comparable within an allelic series)"
same,binding signal,PROP1 [17],"6.88 upbm affinity estimate (log intensity, higher = more binding, comparable within an allelic series)"
same,binding signal,PROP1 [18],"6.58 upbm affinity estimate (log intensity, higher = more binding, comparable within an allelic series)"
same,binding signal,HOXB6 [4],"9.03 upbm affinity estimate (log intensity, higher = more binding, comparable within an allelic series)"
ATAATACC,binding signal,SIX6 [8],"10.4 upbm affinity estimate (log intensity, higher = more binding, comparable within an allelic series)"
AGTGCAGA,binding signal,NKX2-4 [19],"11.4 upbm affinity estimate (log intensity, higher = more binding, comparable within an allelic series)"
same,binding signal,NKX2-4 [20],"11.7 upbm affinity estimate (log intensity, higher = more binding, comparable within an allelic series)"
CGTGGCAG,binding signal,HOXB6 [1],"9.05 upbm affinity estimate (log intensity, higher = more binding, comparable within an allelic series)"
same,binding signal,HOXA2 [12],"7.29 upbm affinity estimate (log intensity, higher = more binding, comparable within an allelic series)"
same,binding signal,PITX2,"8.07 upbm affinity estimate (log intensity, higher = more binding, comparable within an allelic series)"
same,binding signal,HOXA2 [13],"10.5 upbm affinity estimate (log intensity, higher = more binding, comparable within an allelic series)"
same,binding signal,VAX1 [21],"7.05 upbm affinity estimate (log intensity, higher = more binding, comparable within an allelic series)"
same,binding signal,VAX1 [22],"7.33 upbm affinity estimate (log intensity, higher = more binding, comparable within an allelic series)"
same,binding signal,HOXA2 [14],"10.4 upbm affinity estimate (log intensity, higher = more binding, comparable within an allelic series)"
same,binding signal,HOXA2 [15],"7.45 upbm affinity estimate (log intensity, higher = more binding, comparable within an allelic series)"
same,binding signal,VAX1 [23],"7.05 upbm affinity estimate (log intensity, higher = more binding, comparable within an allelic series)"
same,binding signal,HOXB6 [4],"9.07 upbm affinity estimate (log intensity, higher = more binding, comparable within an allelic series)"
CGGATATC,binding signal,SIX6 [24],"10.9 upbm affinity estimate (log intensity, higher = more binding, comparable within an allelic series)"
same,binding signal,SIX6 [25],"10.8 upbm affinity estimate (log intensity, higher = more binding, comparable within an allelic series)"
CGGATCCG,binding signal,HOXB6 [1],"9.01 upbm affinity estimate (log intensity, higher = more binding, comparable within an allelic series)"
same,binding signal,MSX2 [26],"9.47 upbm affinity estimate (log intensity, higher = more binding, comparable within an allelic series)"
same,binding signal,ALX1 [27],"6.32 upbm affinity estimate (log intensity, higher = more binding, comparable within an allelic series)"
same,binding signal,ALX3 [28],"7.82 upbm affinity estimate (log intensity, higher = more binding, comparable within an allelic series)"
same,binding signal,ALX1 [29],"6.18 upbm affinity estimate (log intensity, higher = more binding, comparable within an allelic series)"
same,binding signal,MSX2 [2],"9.48 upbm affinity estimate (log intensity, higher = more binding, comparable within an allelic series)"
same,binding signal,ALX3 [30],"7.83 upbm affinity estimate (log intensity, higher = more binding, comparable within an allelic series)"
same,binding signal,ALX3 [31],"7.82 upbm affinity estimate (log intensity, higher = more binding, comparable within an allelic series)"
same,binding signal,ALX3 [32],"7.74 upbm affinity estimate (log intensity, higher = more binding, comparable within an allelic series)"
same,binding signal,MSX2 [3],"9.45 upbm affinity estimate (log intensity, higher = more binding, comparable within an allelic series)"
same,binding signal,NKX3-2 [33],"10.3 upbm affinity estimate (log intensity, higher = more binding, comparable within an allelic series)"
same,binding signal,ALX1 [34],"6.2 upbm affinity estimate (log intensity, higher = more binding, comparable within an allelic series)"
same,binding signal,ALX3 [35],"7.82 upbm affinity estimate (log intensity, higher = more binding, comparable within an allelic series)"
same,binding signal,HOXB6 [4],"8.86 upbm affinity estimate (log intensity, higher = more binding, comparable within an allelic series)"
same,binding signal,NKX3-2 [36],"10.3 upbm affinity estimate (log intensity, higher = more binding, comparable within an allelic series)"
GAGGGGCA,binding signal,HOXB6 [1],"9.15 upbm affinity estimate (log intensity, higher = more binding, comparable within an allelic series)"
same,binding signal,HOXB6 [4],"9.24 upbm affinity estimate (log intensity, higher = more binding, comparable within an allelic series)"
ACTATTGA,binding signal,HOXB6 [1],"9.51 upbm affinity estimate (log intensity, higher = more binding, comparable within an allelic series)"
same,binding signal,ALX3 [28],"8.21 upbm affinity estimate (log intensity, higher = more binding, comparable within an allelic series)"
same,binding signal,ALX3 [30],"9.1 upbm affinity estimate (log intensity, higher = more binding, comparable within an allelic series)"
same,binding signal,ALX3 [35],"8.3 upbm affinity estimate (log intensity, higher = more binding, comparable within an allelic series)"
same,binding signal,HOXB6 [4],"10.1 upbm affinity estimate (log intensity, higher = more binding, comparable within an allelic series)"
AGTCCCCC,binding signal,HOXB6 [1],"8.9 upbm affinity estimate (log intensity, higher = more binding, comparable within an allelic series)"
same,binding signal,ALX1 [27],"6.53 upbm affinity estimate (log intensity, higher = more binding, comparable within an allelic series)"
same,binding signal,ALX1 [29],"6.37 upbm affinity estimate (log intensity, higher = more binding, comparable within an allelic series)"
same,binding signal,ALX1 [34],"6.41 upbm affinity estimate (log intensity, higher = more binding, comparable within an allelic series)"
same,binding signal,HOXB6 [4],"8.97 upbm affinity estimate (log intensity, higher = more binding, comparable within an allelic series)"
ACTACTAG,binding signal,NKX2-4 [19],"11.1 upbm affinity estimate (log intensity, higher = more binding, comparable within an allelic series)"
